High-throughput results (PubChem)
BAZ2B inh – BAZ2B (human) inhibition; Potency, µM (series often up to 114 µM), inactives show at the highest dose activity change, negative = inhibition, hits mostly inhibitors; actives 4.4% (n = 360,000); AlphaScreen BAZ2B-H3K14Ac peptide displacement; Q9UIF8; also: % is scaled to controls: 0 for no effect and ±100 for the full control effect; nearly all actives have a fitted effect of over 60% in size
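Compounds, titrated to a top concentration of 110 uM, were incubated 30 min at room temperature with preformed BAZ2B/acetyl-K14 H3 peptide complex (50 nM each). Proximity signal was measured by AlphaScreen after 20 min with beads.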
G9a block – blocks human histone lysine methyltransferase G9a | actives 8.8% (n = 350,000) | AID 504332 | Potency, µM (titrated, usually from 102 µM), for inactives: at the top dose activity, negative = inhibition, usual class: inhibitors | Q96KQ7 | G9a H3K9 monomethylation, AlphaScreen, 2 h; also: % is scaled to controls: 0 for no effect and ±100 for the full control effect; nearly all actives have a fitted effect of over 75% in size
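Step 1: enzyme (final 20 nM) with compound, 15 min RT. Step 2: substrate peptide 500 nM and SAM 20 uM, 2 h RT. Step 3: anti-H3K9me1 antibody and AlphaScreen beads, 10 min, then plate read.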
JMJD2A Tudor – blocks the human JMJD2A Tudor domain | O75164 | AlphaScreen JMJD2A-Tudor / H3K4me3 peptide binding | Potency, µM (doses to about 114 µM), for inactives: at the highest dose activity change, negative = inhibition, most hits filed as inhibitors | actives 4.4% (n = 390,000); also: % is scaled to controls: 0 for no effect and ±100 for the full control effect; nearly all actives have a fitted effect of over 50% in size
HP1b chromo inh – inhibitors of HP1-beta chromodomain binding to methylated histone tails | P83916 | AlphaScreen HP1-beta / biotin-H3K9me3 peptide binding | Potency, µM (titrated, usually from 114 µM), for the others: at the highest dose activity change, negative = inhibition, usual class: inhibitors | actives 0.56% (n = 390,000); also: nearly all actives have a fitted effect of over 70% in size
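Compound inhibition of the preformed complex between 50 nM HP1-beta and 50 nM biotinylated H3K9me3 peptide was read by AlphaScreen. Buffer was PBS pH 7.4 with 0.01% Tween-20. Incubations ran 30 min at room temperature, with 10 ug/mL donor/acceptor beads.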
L3MBTL1 inh – inhibitors of human L3MBTL1; Q9Y468; AlphaScreen L3MBTL1–H3K9me1 peptide binding; Potency, µM (titrated, usually from 57.1 µM), for inactives: top-dose activity, negative = inhibition, usual class: inhibitors; actives 0.66% (n = 230,000); also: % is scaled to controls: 0 for no effect and ±100 for the full control effect; nearly all actives have a fitted effect of over 60% in size
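Read-out is AlphaScreen signal from streptavidin donor and nickel chelate acceptor beads (10 ug/mL final each) bridging L3MBTL1 (50 nM) and biotinylated K9-monomethylated H3(1-15) peptide (75 nM), after 30 min compound exposure at room temperature.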
* = called active by the depositor; ? = inconclusive; / = no result shown; [ ] = remark or other dose. Sampled rows, rich in hits. Any-hit rate of the full collection: about 11%. Calls follow the shape of the dose curve; as a rule, active = well fitted inhibition curve with a large enough effect; inconclusive = small, poorly fitted or top-dose-only effect; inactive = no such curve, though single readings can be large or run the other way. Potency is read from the fitted curve at half-maximal effect.

SMILES	BAZ2B inh	G9a block	JMJD2A Tudor	HP1b chromo inh	L3MBTL1 inh
Cc1ccc(/C=N/NC(=O)c2cccnc2)o1	-18%	-4%	-16%	39%	/
Cc1cccc(N=C/C(C(=O)C(F)(F)F)=C(\O)c2ccco2)c1	5%	44%[59 µM]	-20%	25%	11%
Cn1c(-c2ccc3c(c2)OCO3)cnc1N	-37%	0%[59 µM]	?	9%	-9%
COc1ccc(NC(=O)NNS(=O)(=O)c2ccc(Br)cc2)cc1	-21%	10%	-8%	16%	/
COc1ccc(C2c3c(ccc4ccccc34)Oc3ncn4nc(-c5ccco5)nc4c32)cc1OC (stereo unspecified)	-31%	?	-13%	9%	8%
COc1ccc(Cc2nc3ccc(C(=O)N(C)CCn4ccnc4)cc3o2)cc1OC	-4%	55%[59 µM]	-4%	29%	/
O=C(C1CCCN(S(=O)(=O)c2ccc(F)cc2)C1)N1CCOCC1 (stereo unspecified)	/	/	-18%	16%[57 µM]	/
CC1CN(C(=S)NC(=O)c2ccc(Cl)cc2)CC(C)O1 (stereo unspecified)	-21%	45µM*	-17%	24%	/
C/C(=N\O)C(=O)NCCN(C)C	-9%	?	7.9µM*	-3%	-1%
Cc1cccc(C(=O)Nc2nnc(SCc3cc(=O)n4cccc(C)c4n3)s2)c1	-2%	-6%[59 µM]	-30%	14%[57 µM]	/
COc1cc(/C=N/n2c(COc3ccccc3)n[nH]c2=S)cc(OC)c1OC(C)=O	-3%	10µM*	?	4%	/
COC(=O)c1nn(-c2ccc(OC)cc2)c(=O)cc1NN	-31%	45µM*	-2%[57.1 µM]	49%	?
COCCSc1ccccc1C(=O)NCc1cccnc1	-38%	/	-26%	13%	-4%
COC(=O)c1ccc(-c2ccc(/C=N/N3C(=O)C4C5C=CC(C6CC56)C4C3=O)o2)cc1 (stereo unspecified)	56µM*	7.9µM*	?	-1%	-13%
CCOC(=O)C(O)(NC(=O)c1cccnc1)C(F)(F)F (stereo unspecified)	-31%	?	8%	52%	/
CC1=C(C(=O)Nc2cc(Cl)ccc2C)C(c2ccccc2F)n2ncnc2N1 (stereo unspecified)	0%	9%[59 µM]	-4%	23%[57 µM]	/
Cc1ccc(S(=O)(=O)ON2C(=O)c3cccc4cccc(c34)C2=O)cc1	-2%	28%[59 µM]	-24%	54%	0%
N#CC1=C(S)N(c2ccc(F)cc2)C(c2ccco2)NC1=O (stereo unspecified)	-27%	8.9µM*	-20%	-7%	6%
COC1CCCCC1Nc1cc(C)cc(C)c1 (stereo unspecified)	35µM*	14µM*	18µM*	18µM*	/
CCOC(=O)N1CCN(C(=O)CCCn2c(=S)[nH]c3ccc(Br)cc3c2=O)CC1	-9%	10µM*	-13%	24%	/
COc1cc(/C=N/n2c(-c3n[nH]c4c3CCC4)n[nH]c2=S)ccc1O	-34%	?	3.2µM*	?	/
COc1ccc(/C=N/NC(=O)c2cnccn2)c(OC)c1OC	-11%	?	-12%	30%	-1%
CCCNS(=O)(=O)c1cc(CN2C(=O)c3cccnc3C2=O)ccc1OC	?	-8%	89µM*	8%	/
COc1cc(/C=N/Nc2nc(=O)[nH]nc2C)ccc1O	?	-127%[12.7 µM]	-1%[11.4 µM]	43%	5%
COc1ccc(N(CC(=O)Nc2cccc(C(C)=O)c2)S(=O)(=O)c2ccccc2)c(OC)c1	?	3.2µM*	-12%	23%	/
SMILES	BAZ2B inh	G9a block	JMJD2A Tudor	HP1b chromo inh	L3MBTL1 inh
CCCCC(=O)Nc1ccc(C(=O)NNC(=S)NC(=O)c2ccco2)cc1	0%	25µM*	-13%	16%	/
O=C(NC1C2CC3CC(C2)CC1C3)c1ccc(Br)o1 (stereo unspecified)	-12%	-1%	-12%	-1%	/
CCCC(=O)Nc1ccc(Cl)c(NC(=S)NC(=O)c2ccco2)c1	-4%	50µM*	-21%	26%	7%
O=C(CSc1nccn1Cc1ccccc1)Nc1nc2ccccc2s1	?	-43%[59 µM]	50µM*	-5%[57 µM]	/
O=C(CSc1nnc(-c2ccncc2)o1)Nc1nncs1	-22%	15%	32µM*	18%	/
CSCc1c(C(=O)Nc2ccc3c(c2)OCO3)oc2ccccc12	?	35µM*	?	-13%	/
CCC(=O)N(CCC(c1ccccc1)c1ccco1)Cc1cccs1 (stereo unspecified)	?	30%[0.501 µM]	1%	31%	2%
CCOC(=O)C1CCCCN1Cc1ccc(F)c(Br)c1 (stereo unspecified)	12%	22µM*	?	?	/
C=CCNC1=C(Cl)C(=O)c2ccccc2C1=O	32µM*	40µM*	45µM*	50µM*	?
Cc1ccc2[nH]c(O)c(N=Nc3ccccc3[N+](=O)[O-])c2c1	/	/	-22%	12%	/
COc1ccc(C(=O)NCCSc2c(C)[nH]c3ccccc23)cc1	71µM*	-49%[59 µM]	-33%	16%	/
Brc1ccc(-c2cn3nc4c(nc3n2)CCCC4)cc1	10%	?	-7%[11.4 µM]	70%	/
C=CCOc1ccccc1CN1CCSCC1	56µM*	?	6.3µM*	?	-4%
Cc1ccc(NC(=O)CN2C(=O)NC3(CCCc4ccccc43)C2=O)cc1S(=O)(=O)N1CCOCC1 (stereo unspecified)	-27%	?	-2%[11.4 µM]	36%	-6%
COc1ccc(/C=C2/SC(=S)N(c3ccc(S(=O)(=O)Nc4nccs4)cc3)C2=O)cc1	?	-49%	16µM*	20µM*	/
C=CCn1c(CCc2cc(C(C)(C)C)c(O)c(C(C)(C)C)c2)n[nH]c1=S	-29%	2µM*	?	-15%	-10%
COc1ccc(CNC(=O)CCS(=O)(=O)c2ccc(Br)cc2)cc1	50µM*	45µM*	?	?	/
COc1cccc(CNC(=O)C(=O)Nc2ccc3nc4n(c(=O)c3c2)CCCCC4)c1	-19%	1%[59 µM]	-7%	20%	/
CCCN1C(C(=O)c2ccccc2)=C(OC(=O)COc2ccc(C)cc2)c2ccccc2S1(=O)=O	?	?	?	-7%	/
COc1ccccc1NC(=O)c1sc(NC(=O)c2ccco2)c(C#N)c1C	-6%	-3%[59 µM]	-7%	7%	/
COc1cccc(-n2sc3c(c2=S)-c2cc(OC)ccc2NC3(C)C)c1	10µM*	?	11µM*	5.6µM*	?
Cc1cc(C)c2sc(N3CCN(C(=O)C4CC4)CC3)nc2c1	-3%	8%[59 µM]	-4%	26%	/
CC1CCN(c2ccccc2NC(=O)c2ccc(N3CCOCC3)c([N+](=O)[O-])c2)CC1	7%	8%[59 µM]	-1%	0%	-12%
